TrxR1 substrate: qHTS Assay for Substrates of Mammalian Selenoprotein Thioredoxin Reductase 1 (TrxR1): qHTS; purified TrxR1 substrate turnover, NADPH consumption readout; Potency, µM (doses to about 114 µM), inactives show top-dose activity change, negative = substrate turnover; hit rate 0.01% among 390,000; AID 588456, 2011; also: % is scaled to controls: 0 for no effect and ±100 for the full control effect; nearly all actives have a fitted effect of over 50% in size
Target sequence (O89049 whole entry, looked up): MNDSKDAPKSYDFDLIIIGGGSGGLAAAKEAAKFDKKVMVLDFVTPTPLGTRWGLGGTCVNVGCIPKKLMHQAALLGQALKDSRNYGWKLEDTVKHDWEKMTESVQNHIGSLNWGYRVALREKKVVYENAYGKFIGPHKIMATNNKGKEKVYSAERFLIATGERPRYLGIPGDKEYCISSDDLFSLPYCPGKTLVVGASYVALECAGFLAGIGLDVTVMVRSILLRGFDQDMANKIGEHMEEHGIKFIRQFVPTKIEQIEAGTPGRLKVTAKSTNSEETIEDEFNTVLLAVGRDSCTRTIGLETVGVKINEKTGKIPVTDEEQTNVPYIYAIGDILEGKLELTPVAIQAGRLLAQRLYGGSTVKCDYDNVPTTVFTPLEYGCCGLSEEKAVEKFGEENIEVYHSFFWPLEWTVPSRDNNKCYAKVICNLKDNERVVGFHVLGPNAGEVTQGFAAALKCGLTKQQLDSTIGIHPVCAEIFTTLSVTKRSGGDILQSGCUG
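Rat TrxR1, dispensed at 90 nM, was prereduced with 400 uM NADPH (final) for 5 min at ~22 deg C, then incubated with compound 15 min before 400 uM selenite. A first-read NADPH fluorescence drop versus no-compound background flagged substrates.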
A549 viability: Nrf2 qHTS screen for inhibitors: counterscreen for cytotoxicity; Potency, µM (highest dose often 46 µM), without a hit: at the highest dose activity change, negative = cytotoxicity, actives largely listed as inhibitors; AID 504648, 2011; A549 ARE-Fluc cells, CellTiter-Fluor viability, 18-24 h; hit rate 0.16% among 390,000; also: % is scaled to controls: 0 for no effect and ±100 for the full control effect
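A549 ARE_Fluc cells in 5% FBS OPTI-MEM were exposed to compounds in concentration-response for 18-24 h at 37 deg C. Viability was read by CellTiter-Fluor fluorescence (Ex 405/Em 525) after 30 min, before the luciferase read.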
rTrxR1 inhibitor: qHTS Assay for Inhibitors of Mammalian Selenoprotein Thioredoxin Reductase 1 (TrxR1): qHTS | recombinant rTrxR1, NADPH fluorescence consumption, selenite substrate | Potency, µM (series often up to 114 µM), without a hit: top-dose activity change, negative = inhibition, usual class: inhibitors | hit rate 1% among 390,000 | AID 588453, 2011; also: % is scaled to controls: 0 for no effect and ±100 for the full control effect; nearly all actives have a fitted effect of over 65% in size
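Rat TrxR1 (90 nM in the dispensed reagent) was pre-reduced with 400 uM NADPH for 5 min at room temperature, then incubated with compound for 15 min. After 400 uM selenite was added, NADPH fluorescence (Ex 340/Em 450 nm) was followed for 8 min.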
Mito fusion act: qHTS Assay for Small Molecule Inhibitors of Mitochondrial Division or Activators of Mitochondrial Fusion; AID 485298, 2010; hit rate 0.23% among 320,000; Potency, µM (top dose mostly 46.1 µM), for inactives: at the top dose growth rescue (activation), actives largely listed as activators; S. cerevisiae fusion-defective mutant growth rescue, CellTiterGlo 48 h; also: % of control where 0% means no effect; nearly all actives have a fitted effect of over 45% in size
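Temperature-sensitive fusion-defective S. cerevisiae (e.g. fzo1-1, mgm1-5) were grown with compound in YPEG medium (3% ethanol, 3% glycerol) for 48 hours at 37C. Growth rescue was measured as viability by CellTiterGlo luminescence after 10 minutes at ambient.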
mIDH1 inhibitor: qHTS for Inhibitors of mutant isocitrate dehydrogenase 1 (IDH1): qHTS | Isocitrate dehydrogenase [NADP] cytoplasmic (Homo sapiens), O75874 | IDH1-R132H enzyme, NADPH consumption, diaphorase/resazurin fluorescence | Potency, µM (series often up to 76.6 µM), without a hit: at the highest dose activity change, negative = inhibition, actives largely listed as inhibitors | hit rate 0.093% among 390,000 | AID 602179, 2012; also: % is scaled to controls: 0 for no effect and ±100 for the full control effect; nearly all actives have a fitted effect of over 65% in size
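IDH1-R132H (0.5 ug/mL) preincubated 30 min with compound, then NADPH (0.016 mM) and alpha-KG (2 mM) added; 80 min at RT, pH 7.5. Remaining NADPH coupled via diaphorase/resazurin to fluorescence (540/590 nm); concentration-response curves normalized to no-enzyme control.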
Nrf2 block: Nrf2 qHTS screen for inhibitors; A549 ARE-Fluc reporter, luciferase luminescence, 18-24 h; Potency, µM (doses to about 46 µM), for inactives: at the highest dose activity change, negative = inhibition, most hits filed as inhibitors; AID 504444, 2011; hit rate 2.1% among 360,000; also: % is scaled to controls: 0 for no effect and ±100 for the full control effect; nearly all actives have a fitted effect of over 60% in size
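Concentration-response testing used A549 ARE_Fluc cells at 5000 cells/well. Following an 18-24 h compound incubation, viability was read by fluorescence (Ex 405/Em 525) and luciferase output by luminescence.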
Numbers without * were called inactive; ? = inconclusive; nt = no result given; ! = not confirmed by another sample; [ ] = remark or other dose. The list is not random: actives were taken first. Their share in the collection is about 3.1%. Calls follow the shape of the dose curve; as a rule, active = well fitted curve in the direction sought with a large enough effect; inconclusive = small, poorly fitted or top-dose-only effect, or another doubt; inactive = no such curve, though single readings can be large; an effect the other way counts as inactive or inconclusive. Potency is read from the fitted curve at half-maximal effect.

SMILES | TrxR1 substrate | A549 viability | rTrxR1 inhibitor | Mito fusion act | mIDH1 inhibitor | Nrf2 block
Cc1ccc(NS(=O)(=O)c2cc3c(cc2/C=C/c2ccccc2)NC(=O)CO3)cc1C | nt | 1% | nt | nt | nt | 4%
O=C(NN1C(=O)/C(=C/c2ccc(O)c([N+](=O)[O-])c2)SC1=S)c1ccccc1Cl | 11%[57.1 µM] | 3.7µM* | 17%[57.1 µM] | -2% | 10% | ?
CC(=O)c1c(C)[nH]c(C(=O)CSc2ncnc3sc(-c4ccccc4)cc23)c1C | -4% | -7% | -8% | -2% | 0% | 5.2µM*
O=C1CCC(C(=O)Nc2cccc(S(=O)(=O)Nc3ccccc3F)c2)=NN1 | 8%[57.1 µM] | 2% | 5%[2.29 µM] | nt | 3% | 26µM*
COc1ccc(C2=CC3=C(Br)C(=O)C(C)(OC(=O)c4ccc(Cl)nc4)C(=O)C3=CO2)cc1 (stereo unspecified) | 8% | -1% | 13µM* | 13% | 7% | 14%
COc1ccc(C(NC(=O)c2ccco2)c2ccc(OC)c(OC)c2)cc1 (stereo unspecified) | 10%[57.1 µM] | 13% | 17%[57.1 µM] | -14% | 4% | nt
N#Cc1ccc(/C=C2/C=Cc3ccccc32)cc1 | 7% | nt | 29% | nt | nt | nt
CCCCOc1ccc(CC(=O)NOC)cc1 | 7%[0.0914 µM] | nt | 12% | nt | nt | nt
C/C(=N\NC(=O)c1cc(-c2cccc(OC(C)C)c2)nc2ccccc12)c1cccnc1 | -1% | 7% | 13% | -2% | 1% | -9%
CN(C)c1ccc(S(=O)(=O)N2CCC(Cc3ccccc3)CC2)cn1 | 3% | -4% | 10% | nt | -1% | 21µM*
CCC1(c2ccc(F)cc2)NC(=O)N(CC(=O)N2CCN(S(=O)(=O)c3ccc(C)cc3C)CC2)C1=O (stereo unspecified) | -1% | -22% | 26% | nt | -4% | 18µM*
O=C(CSc1nc2c([nH]c3ccccc32)c(=O)n1-c1cccc(Cl)c1)NCc1ccccc1 | 1%[57.1 µM] | -18% | 14%[57.1 µM] | nt | -4% | nt
Cn1nc(C(=O)N2CCCC2)c2ccccc2c1=O | 6%[57.1 µM] | -4% | 16%[57.1 µM] | 2% | 16% | 11%
CCOC(=O)c1cc(C)n(Cc2cccc(OC)c2OC)c1C | -17% | -23% | -19% | -2% | 4% | 23µM*
S=C(Nc1ccc(Nc2ccccc2)cc1)Nc1ccccn1 | -3%[57.1 µM] | ? | -24%[57.1 µM] | 3% | 1% | 21µM*
CS(=O)(=O)c1ccc(C(=O)Nc2nc(-c3ccco3)c(-c3ccco3)s2)cc1 | -20% | -8% | 14µM* | 11% | 3% | -4%
CCc1cc(CNC(=O)c2ccc3nc(Cc4ccc(OC)c(OC)c4)oc3c2)on1 | -7% | -9% | -2% | 6% | 0% | 21µM*
CCc1ccccc1NC(=O)CCNS(=O)(=O)c1ccc2c(c1)CCN2C(=O)C1CC1 | 2%[57.1 µM] | 7% | 25%[57.1 µM] | nt | -8% | nt
CCNc1nc(NC(C)(C)C)nc(N2CCCC2)n1 | 1% | ? | -6% | -5% | 1% | -16%
CCOc1ccc(NC(=O)C(=O)NCCc2sc(-c3ccc(C)cc3)nc2C)cc1 | 2%[57.1 µM] | 2% | 24%[57.1 µM] | nt | 8% | nt
COc1ccc(OC)c(/C=C/c2sc3ccccc3[n+]2C)c1 | -6% | nt | -30% | nt | nt | nt
CC1=C(C(=O)Nc2ccccc2)C(c2ccccc2Cl)n2ncc(C(=O)Nc3cccc(C)c3)c2N1 (stereo unspecified) | 4% | -1% | 14% | nt | -9% | -7%
O=C(Nc1nnc(C2CC2)o1)c1ccc(S(=O)(=O)N2CCc3ccccc3C2)cc1 | 5% | ? | 38% | -5% | -10% | ?
CCN1CCN(C(c2cccnc2)c2c(NC(=O)c3ccco3)sc(C)c2C)CC1 (stereo unspecified) | -6% | -8% | ? | 1% | -3% | -8%
FC(F)(F)c1cc(-c2ccco2)nc(NCc2ccccc2)n1 | 11% | 2% | ? | -1% | 3% | -19%
SMILES | TrxR1 substrate | A549 viability | rTrxR1 inhibitor | Mito fusion act | mIDH1 inhibitor | Nrf2 block
CC1=CC(=O)C(C(C)C)=C/C1=N/OC(=O)c1cccc([N+](=O)[O-])c1 | 7% | -2% | 13µM* | 3% | 0% | -16%
COc1ccc([C@]23Cc4cc(OC)c(OC)cc4C(O2)C2=C(CCCC2=O)O3)cc1 | nt | nt | nt | -1%[9.22 µM] | nt | nt
O=C(OCc1ccc(Br)cc1)c1ccncc1 | 0% | 11% | ? | -5% | 2% | 2%
CCCCSc1nc(N)c(C#N)c(-c2cccs2)c1C#N | 3% | ? | 5% | 4µM* | -2% | ?
S=C(NCc1ccccn1)NN=Cc1ccccn1 | -10% | ? | -28% | nt | 0% | 15µM*
Cc1ccc(CN(Cc2cc3cc4c(cc3[nH]c2=O)OCCO4)Cc2nnnn2Cc2ccco2)cc1 | 24% | ? | ? | 20% | -2% | 26µM*
CC(C)N(C(=O)CSc1nc(Cc2ccccc2)nc2ccccc12)C(C)C | -14% | 3% | -12% | -5% | 2% | 18µM*
Oc1c(C(Nc2ccccn2)c2ccccn2)ccc2cccnc12 (stereo unspecified) | 6%[11.4 µM] | -11% | 8%[11.4 µM] | 0% | 4% | ?
CCn1c(SCc2ccc(OC)c(F)c2)nc2ccccc2c1=O | 4% | 4% | 24% | -13% | -1% | -8%
CCc1ccc(NC(=O)c2cc(CN3CCOCC3)on2)cc1 | 3%[57.1 µM] | 0% | 20%[57.1 µM] | nt | 0% | ?
CCCC[C@@]1(C2CCCC2)Cc2cc(OCC(=O)O)c(Cl)c(Cl)c2C1=O | ? | -6% | 19%[57.1 µM] | 21µM*! | -11% | -6%
O=C(NCCCCc1ccccc1)c1cccc(NC(=O)C2CCCCC2)c1 | 1% | -1% | 40% | nt | 10% | ?
Cn1c(=O)c2c(nc(NCc3ccccc3)n2Cc2ccc(F)cc2)n(C)c1=O | nt | nt | nt | 23% | nt | nt
Cc1cc(C)cc(-n2c(C)cc(C(=O)C(=O)Nc3nnc(C)s3)c2C)c1 | -3% | ? | 9% | nt | -6% | -11%
COC1=C(c2ccccc2)C(=O)c2ccccc2C1=O | 2%[57.1 µM] | 0% | 38%[57.1 µM] | -12% | 4% | -13%
CC(C)Oc1ccc(C(=O)/C(=C\c2cccs2)c2nc3ccccc3o2)cc1 | 1%[57.1 µM] | -6% | 15%[57.1 µM] | 10µM* | 4% | 16%
COc1ccccc1C(c1nnnn1Cc1ccco1)N1CCN(c2cccc(C)c2C)CC1 (stereo unspecified) | -5% | -15% | -2% | 9% | 0% | 12µM*

High-throughput results as filed in PubChem BioAssay.
